Source: PubChem BioAssay (National Center for Advancing Translational Sciences (NCATS))
IL-1B inflam inh = inflammasome signaling inhibition, IL-1 beta readout; THP-1 LPS/ATP IL-1B secretion, AlphaLISA, 16 h; stronger effect = lower value; AID 743279; hit rate 4.7% among 360,000; activity change, % at 57.5 µM; in the data active = activity change below about -50%; inconclusive = mostly about -30% to -49%
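THP-1 cells pretreated 1 hr with compounds (up to 57.5 uM final), then stimulated with LPS (250 ng/mL final) plus ATP (1.25 mM final); secreted IL-1B measured by AlphaLISA after 16 hr, decreased signal indicating inhibition.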
ELG1 repair inh = ELG1-dependent DNA repair inhibition | HEK293T ELG1-luciferase reporter, luminescence, 16 h; DNA damage induced by 5-fluorouridine | Potency, µM (series often up to 46.1 µM), for the others: at the top dose activity change, negative = inhibition, hits mostly inhibitors | hit rate 2.3% among 330,000 | AID 504467; note: potency is the fitted concentration of half-maximal effect; nearly all actives have a fitted effect of over 55% in size
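Reporter activity after DNA damage by 5-fluorouridine is monitored. Compound-treated cells incubate 16 hr at 37 °C, then ONE-Glo is added for 30 min before luminescence reading.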
DT40 TDP1 CPT = growth inhibition of DT40 Tdp1-/-;hTDP1 cells with camptothecin (screen for TDP1 inhibitors) | Potency, µM (highest dose often 46.2 µM), inactives show top-dose activity change, negative = growth inhibition, actives largely listed as inhibitors | chicken DT40 Tdp1-/-;hTDP1 cells + 20 nM CPT, ATP luminescence, 48 h | hit rate 12% among 420,000; note: potency is the fitted concentration of half-maximal effect; nearly all actives have a fitted effect of over 55% in size
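Cell growth measured by CellTiter-Glo luminescence after a minimum 48 h, 37 C compound exposure with 20 nM CPT in Tdp1-knockout DT40 cells stably expressing hTDP1, seeded 400/well; qHTS titration format.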
VP16 counter = counter-screen for ROR gamma inhibitors: Gal4-VP16 reporter | Drosophila S2 Gal4-VP16 UAS-luciferase, luminescence, 20 h | Potency, µM (series often up to 53.6 µM), for inactives: at the top dose activity, negative = inhibition, hits mostly inhibitors | hit rate 3.5% among 310,000 | AID 2546;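 note: Gal4-VP16 expression switched on by copper sulfate through the metallothionein promoter; potency is the fitted concentration of half-maximal effect; nearly all actives have a fitted effect of over 50% in size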
TDP1 cell noCPT = qHTS for Inhibitors of human tyrosyl-DNA phosphodiesterase 1 (TDP1): qHTS in cells in absence of CPT | DT40 Tdp1-/- hTDP1 cells, no CPT, ATP luminescence, 48 h | Potency, µM (titrated, usually from 46.2 µM), inactives show at the top dose activity change, negative = growth inhibition, most hits filed as inhibitors | hit rate 15% among 420,000; note: potency is the fitted concentration of half-maximal effect; nearly all actives have a fitted effect of over 55% in size
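Camptothecin absent (DMSO only). Human TDP1-complemented DT40 knockout cells, 400 cells/well, 37 °C for minimum 48 hr; ATP measured via CellTiter-Glo, 30 min dark incubation, luminescence.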
RORg inh = blocks mouse ROR gamma transcriptional activity; P51450; Drosophila S2 Gal4-RORgamma UAS-luciferase reporter, 20 h; Potency, µM (doses to about 53.6 µM), for inactives: at the top dose activity change, negative = inhibition, most hits filed as inhibitors; hit rate 5.4% among 310,000; AID 2551; note: potency is the fitted concentration of half-maximal effect; nearly all actives have a fitted effect of over 60% in size
Target sequence (P51450 whole entry, looked up, the tested form may be a part): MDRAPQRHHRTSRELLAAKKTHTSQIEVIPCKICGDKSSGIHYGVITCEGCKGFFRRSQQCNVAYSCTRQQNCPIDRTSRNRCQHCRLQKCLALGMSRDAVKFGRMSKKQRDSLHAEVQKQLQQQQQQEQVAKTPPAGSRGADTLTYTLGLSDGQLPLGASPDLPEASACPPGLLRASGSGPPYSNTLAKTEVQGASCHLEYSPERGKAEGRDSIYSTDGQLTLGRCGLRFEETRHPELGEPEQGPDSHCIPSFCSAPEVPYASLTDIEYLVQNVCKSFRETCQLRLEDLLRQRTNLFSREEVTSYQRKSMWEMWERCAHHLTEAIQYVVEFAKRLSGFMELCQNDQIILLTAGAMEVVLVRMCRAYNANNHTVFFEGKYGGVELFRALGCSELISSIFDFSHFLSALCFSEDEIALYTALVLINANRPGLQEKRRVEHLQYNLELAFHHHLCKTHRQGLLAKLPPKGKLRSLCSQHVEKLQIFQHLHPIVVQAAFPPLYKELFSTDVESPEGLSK
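Stably transfected Drosophila Schneider cells are the test system, with ROR gamma fused to Gal4 and luciferase under UAS control; luminescence is read after 20 hr of 700 uM copper sulfate induction at ambient temperature.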
Active calls of the source: *; ? = inconclusive; · = no result given; [ ] = remark or other dose. Most compounds without a hit are left out; they make up all but 21% or so of the library. Unless noted, calls come from the whole dose curve; as a rule, active = well fitted curve in the direction sought with a large enough effect; inconclusive = small, poorly fitted or top-dose-only effect, or another doubt; inactive = no such curve, though single readings can be large; an effect the other way counts as inactive or inconclusive. % is set by controls: 0 for no effect and ±100 for the full control effect.

SMILES	IL-1B inflam inh	ELG1 repair inh	DT40 TDP1 CPT	VP16 counter	TDP1 cell noCPT	RORg inh
Cc1ccc(CS(=O)Cc2ccc(C(=O)NCc3ccc(OC(C)C)cc3)o2)cc1 (stereo not given)	-7	7.3µM*	-23%	5%	-16%	12%
Cc1c(C=O)c2cc(OCc3ccccc3)ccc2n1C	-20	?	9%	15%	-1%	?
COc1ccc(-n2c3c(c(=O)[nH]c2=O)C(NC(=O)c2ccccc2Cl)(C(F)(F)F)C(=O)N3)cc1 (stereo not given)	·	·	15%	·	1%	·
CCc1nnc(NC(=O)c2ccc(-c3ccc(C(C)=O)cc3)o2)s1	?	-1%	-16%	·	5%	·
Cc1ccc(N2C(=O)c3cccc4c(N5CCN(C)CC5)ccc(c34)C2=O)c2cccnc12	35	?	?	-12%	?	4%
Cc1ccc(-c2nc3ccccc3n2C(C(=O)NC(C)(C)C)C2CC2)cc1 (stereo not given)	76	·	21µM*	·	?	·
Cc1[nH]nc2c1C(c1cccc(O)c1)C1=C(CC(C)(C)CC1=O)N2 (stereo not given)	44	0%	5%	17%	-8%	23%
C/C(=N\NC(N)=O)c1ccc(Cl)s1	14	13%	1%	-4%	4%	17%
Cc1nc2c(C(=O)NCc3cccs3)cnn2c(C)c1Cc1ccccc1	·	?	·	-7%	·	34%
Cc1ccsc1C(=O)N(C)CC(=O)Nc1ccccc1Br	-3	-1%	-2%	·	-16%	·
CCOc1ccc(NC(=O)CC(c2ccccc2)c2ccc(F)cc2)cc1 (stereo not given)	5	5%	-15%	-7%	15µM*	10%
COc1ccc(NC(=O)C2(C)Cc3c(-c4ccc5c(c4)OCO5)ccnc3O2)cc1 (stereo not given)	37	·	4.1µM*	·	2.9µM*	·
O=C(/C=C/c1ccccc1)N1CCN(S(=O)(=O)c2ccc(F)cc2)CC1	-14	1%	2%	-4%	-17%	28%
Cc1ccc(NC(=O)c2cnccn2)cc1S(=O)(=O)N1CCCCCC1	14	?	?	·	23µM*	·
CCc1ccc(CNC(=O)CSc2c3c(nc4ccc(Cl)cc24)CCCC3)cc1	·	·	-23%	·	?	·
COCc1ccc(CN2CCc3c([nH]c4ccccc34)C2C(C)(C)C)o1 (stereo not given)	-53*	?	?	?	?	11µM*
NC[C@H](Cc1ccccc1)NCCCCC1CCCCC1	-1	9%	-23%	·	?	·
C=CCn1c(SCC(=O)Nc2c(C)n(C)n(-c3ccccc3)c2=O)nc2sc(C)c(C)c2c1=O	-25	?	-29%	7%	?	-28%
CCc1cc2c(N3CCN(c4ccccc4)CC3)ncnc2s1	-17	?	13µM*	?	12µM*	-3%
O=C1CC[C@@H](O)CCN1CC[C@H](Sc1ccc(Br)cc1)c1ccccc1	-17	9%	23µM*	·	10µM*	·
CN(C)/N=C/c1ccc(/C=N/NC(N)=S)o1	9	11%	-7%	?	-28%	14µM*
CC(=O)N1CCN(C(=O)c2ccc(C(=O)c3ccccc3)cc2)CC1	-11	-17%	-1%	-13%	-6%	11%
Cc1noc(C)c1NC(=O)Nc1ccc2c(c1)C(=O)N([C@@H](C)CO)C[C@@H](C)[C@H](CN(C)C(=O)Nc1cccc3ccccc13)OCCCC[C@H](C)O2	-13	·	?	·	?	·
Cc1cccc(CNc2ncncc2-c2ccc3c(c2)OCO3)c1	·	·	?	-4%	?	-23%
CC(NC(=O)CN1CCN(CC(=O)Nc2ccccc2Cl)CC1)c1ccc(Br)cc1 (stereo not given)	-3	-23%	?	·	?	·
SMILES	IL-1B inflam inh	ELG1 repair inh	DT40 TDP1 CPT	VP16 counter	TDP1 cell noCPT	RORg inh
COCCn1c(-c2ccc(OC(F)(F)C(F)C(F)(F)F)cc2)nc2c1c(=O)[nH]c(=O)n2CC(C)C (stereo not given)	-3	?	21µM*	-6%	?	7%
CSCCC(C(=O)Nc1c(C)cccc1C)n1c(-c2ccc(C(F)(F)F)cc2)nc2ccccc21 (stereo not given)	40	·	-5%	·	6%	·
COc1ccccc1NC(=O)c1c(NC(=O)Cc2ccccc2)sc2c1CCC(C(C)(C)C)C2 (stereo not given)	·	·	-3%	·	-2%	·
CCOC(=O)C1=C(COC(=O)CCS(=O)(=O)c2ccc(C)cc2)NC(=O)NC1C (stereo not given)	-80*	13%	?	·	-24%	·
COc1ccc(NC(=O)Cn2c(=O)oc3cc(Cl)ccc32)c(OC)c1	10	0%	?	-8%	6.5µM*	44%
Oc1ccc(Nc2ccnc3cc(Cl)ccc23)cc1	-74*	?	?	1%	21µM*	1%
CC(=O)N1CCC(=NNc2ncc(C(F)(F)F)cc2Cl)CC1	111	-5%	?	?	?	3.2µM*
O=c1[nH]c2cc3c(cc2cc1C(c1nnnn1CC1CCCO1)N1CCCCCC1)OCCO3 (stereo not given)	-4	0%	?	7%	15µM*	15%
Cc1c2cnn(CC(=O)NCc3ccc(F)cc3)c(=O)c2c(C)n1Cc1ccccc1F	·	·	?	·	16µM*	·
CCCCOc1ccc(NC2=NC3(CCCC3)N=C(N)N2)cc1	-28	3%	16µM*	·	16µM*	38%[0.365 µM]
Oc1ccc(/C=N/Nc2cc(N3CCOCC3)nc(N3CCOCC3)n2)cc1	?	·	16µM*	·	21µM*	·
O=C(NNC(=S)NC1CCCCC1)c1ccc2c(c1)OCO2	21	?	?	?	18µM*	-33%
CCc1ccccc1N(C)S(=O)(=O)c1cc(-c2cc(C)no2)ccc1OC	22	?	13µM*	-9%	?	-1%
c1coc(-c2nnc(-c3ccco3)nn2)c1	-76*	9%	5.8µM*	?	12µM*	?
CCOC(=O)C1(C)CCN1C(=O)c1cccs1 (stereo not given)	26	·	-5%	·	-10%	·
CCOc1ccc(C(c2c(O)cc(C)n(Cc3ccco3)c2=O)N2CCCCC2)cc1 (stereo not given)	·	·	6%	·	1%	·
O=C(Nc1nc2ccccc2n1Cc1ccccc1)c1ccco1	-12	-11%	21µM*	2.5µM*	21µM*	2µM*
Cc1cc(C)n(C(=O)c2c([N+](=O)[O-])c(C)nn2C)n1	-11	10%	-13%	-13%	-1%	26%
COc1ccc(Cc2noc(-c3ccc([N+](=O)[O-])cc3)n2)cc1OC	-2	18µM*	26µM*	-14%	?	?
